Results taken from the supplement of paper PMC6555819.

Experiments:
Experiment in all cases: PBM binding z-score (relative to random genomic background probes); higher = stronger binding; sequences stand for … in GC…GCGATTGACAGCGTAGAATGAAGG
[1] = test system: FXR:RXRa (NR concentration 270 nM, RXRa partner concentration 90 nM)
Summary of the method: (§1)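 On custom Agilent 4×180K arrays, double-stranded probes with 34-nt variable regions carried direct-repeat seeds, single-nucleotide variants, half-site ablations or random human genomic background. Ligand-free nuclear receptor dimers were applied for 1 h, and binding was read with antibodies against each partner (one per run). Binding z-scores come from regression-normalized fluorescence, with the random background probes as reference.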

[2] = test system: LXRa:RXRa (NR concentration 270 nM, RXRa partner concentration 90 nM)
Summary of the method: as §1

[3] = test system: LXRa homodimer (NR concentration 270 nM)
Summary of the method: as §1

[4] = test system: LXRb:RXRa (NR concentration 270 nM, RXRa partner concentration 90 nM)
Summary of the method: as §1

[5] = test system: LXRb homodimer (NR concentration 270 nM)
Summary of the method: as §1

[6] = test system: PPARa:RXRa (NR concentration 270 nM, RXRa partner concentration 90 nM)
Summary of the method: as §1

[7] = test system: PPARg:RXRa (NR concentration 180 nM, RXRa partner concentration 90 nM)
Summary of the method: as §1

[8] = test system: PPARg:RXRa 270nM:90nM, anti-RXR (NR concentration 270 nM, RXRa partner concentration 90 nM)
Summary of the method: as §1

[9] = test system: PPARg:RXRa 30nM:10nM, anti-RXR (NR concentration 30 nM, RXRa partner concentration 10 nM)
Summary of the method: as §1

[10] = test system: PPARg:RXRa 90nM:30nM, anti-RXR (NR concentration 90 nM, RXRa partner concentration 30 nM)
Summary of the method: as §1

Sequence	PBM binding z-score [1]	PBM binding z-score [2]	PBM binding z-score [3]	PBM binding z-score [4]	PBM binding z-score [5]	PBM binding z-score [6]	PBM binding z-score [7]	PBM binding z-score [8]	PBM binding z-score [9]	PBM binding z-score [10]
TTACCAAGGCGAAAGGTCGTTGATGCACGCCTTG	1.27	1.41	0.121	1.38	-0.953	3.5	5.49	6.09	5.18	6.24
ATCTCTAGGTAAAGTTCAGGGAAAGATCGATAGA	1.49	2.4	1.88	1.58	1.03	2.86	3.53	4.62	2.77	4.35
GGAACGAGGGCCAGTTGATAGCAGAGTTTGATGG	-0.532	-0.8	-0.645	-1.21	-0.96	-0.53	0.258	-0.67	-0.491	-0.758
CCAGACAGGTGAGAAGGTAACGCAGCCTCGATTA	-0.0305	0.0782	-0.18	0.115	-0.496	0.743	0.809	0.998	-0.268	0.809
CCTGACAGGTGAGAAGGTAACTCAGCCTCGATTA	-0.00915	0.102	-0.219	-0.0265	-0.779	0.763	0.404	0.701	-0.205	0.257
GATACAGTGTCAGCTAGAGGCCAGAGTATGGAAA	-0.507	-0.554	-0.437	-0.763	-0.98	-0.257	0.158	-0.349	-0.273	-0.224
TCTAGTTGGTCACGGAGGTAACACACGACGGGTA	0.499	0.13	-0.316	0.404	0.515	1.02	1.34	1.92	3.23	2.25
TCTTGTAGATCAGAGGTTAAGAAAGCCGAAGCCT	0.507	1.04	-0.0177	1.4	-0.128	2.87	4.35	5.58	4.79	5.63
AGAATGAGGTTATACGTAGATCGGGGAAGAAAGT	2.27	2	0.119	1.96	0.366	3.29	1.84	2.15	0.629	1.49
GCGACTGGGGCAAAGCAGGTTACTATAAGGTTGG	0.109	0.31	-0.478	0.342	-0.602	1.4	1.31	1.5	0.185	1.06
CAATCTAGGTCAAGAGGTCAAAGTCCGCTTCCCG	7.07	6.49	6.61	5.64	2.31	6.48	10.2	8.66	7.43	9.5
TTACCAAGGTGAAACGTCGTTGATGCACGCCTTG	0.678	0.335	-0.246	0.141	-0.495	1.96	1.66	2.76	1.24	2.15
ACTAGCAGGCCAAGTATGGGTCACTCAAACAAAG	0.0234	0.143	-0.148	0.932	-0.854	1.74	0.661	0.755	-0.094	0.375
CGTCCAAGGTCAATGCCAGGTCAGTGAAAGCATT	7.1	5.52	3.08	4.42	1.04	5.11	4.05	4.59	1.16	3.45
TCTCGGAGGACACGAAGGTCAGAGTTTTCCAGAG	1.18	0.932	0.497	1.22	-0.785	1.81	0.436	1.67	2.25	1.87
ATCGAAAGGTCGTGTGGTGAGTATACAGAAAGGC	4.91	4.22	0.724	3.43	1.53	4.84	3.01	3.37	1.38	2.57
TCTGCTAGGTCAACGATGGTCAGCCAATCTGCTA	3.5	2.9	-0.0342	1.57	-0.0158	3.17	2.73	3.17	1.79	2.48
AGTCAAAGTTTAGGACGAGGTAACGTAAAGCACG	0.493	-0.103	-0.205	-0.158	-0.175	0.331	0.904	0.793	0.252	0.625
ATCTCTAGGTAAGACTGAGTTCAGTGAAGAACGC	0.449	0.657	0.601	0.352	0.691	0.568	-0.0566	0.369	0.167	0.0734
CCTGCTAGGTCAATGGTCAACTAAAGCAGCTCGC	3.09	2.16	-0.236	1.83	-0.0517	3.42	5.68	5.74	4.25	5.51
AGAATGTGGTTATTAAGATCAGGGAATTGCGGTC	0.0647	-0.0146	0.00993	-0.0352	0.111	-0.0476	0.144	0.078	-0.037	0.417
TCGAGTCGGTTAGGGGCATTCAGAATGGCGTCGA	0.0826	-0.161	-0.614	0.203	-0.666	0.491	-0.446	0.528	0.725	0.702
GCTGCTAGGTCAACTGATGGTCGGCTAAAGCTCG	3.88	3.08	0.00529	1.89	-0.133	3.7	2.39	3.16	0.547	1.99
TCTGGGAGGACACGAAGGTCAGAGCTTTCCAGAG	1.36	1.16	0.204	1.3	-0.86	1.81	0.579	1.36	1.51	1.53

Sequence	PBM binding z-score [1]	PBM binding z-score [2]	PBM binding z-score [3]	PBM binding z-score [4]	PBM binding z-score [5]	PBM binding z-score [6]	PBM binding z-score [7]	PBM binding z-score [8]	PBM binding z-score [9]	PBM binding z-score [10]
ACAGACACGTGAGTGAAGGTAACTCAGCTGGACG	-0.234	-0.154	-0.292	-0.456	-0.355	-0.342	0.663	-0.357	-0.193	-0.63
TATCGGAGGACACGAAGGTCAGAGCTTTCCAGAG	1.17	1.65	1.08	1.14	-0.0992	1.88	0.951	1.18	0.288	0.613
TCGAGTAGGTTTGGGGCATTCAGAATGGCGTCGA	-0.5	-0.529	-0.289	0.316	-0.295	0.0771	-0.558	0.475	0.701	0.598
CGAATTAGGTCAGAACAGGACAGTGAAGGATGAT	1.56	1.31	0.144	0.781	0.086	3.41	4.98	4.59	2.05	3.65
GATACAGGGTCAAGGCCAGAGGACGCGTATTGAT	6.78	4.13	-0.101	3.54	-0.0333	5.49	6.03	5.55	2.01	4.12
TGAATGATGTTAAAGATCAGGGAACGTGGCGTCG	0.0753	0.0362	-0.207	-0.167	0.281	0.925	1.32	2.98	1.82	2.49
CAAACTAGGTCAAAGGTCAAAGTGGAGCCAACCA	7.94	7.01	5.57	6.96	3.14	7.45	13.9	11.2	12.3	13.7
TAGCCTAGGTCAGATCGAGCCAGTATACGCTATA	1.14	0.783	-0.473	0.421	-0.463	1.42	0.564	0.606	-0.102	0.29
ATCTCTAGGTAACCAAGTCCAGTGAATGCCGAAC	0.284	0.199	-0.00888	0.0348	0.546	0.54	0.444	0.891	0.172	0.381
TCTGGTAGATCAGCAGGTTAAGAAAGCTGGCCAA	-0.0813	-0.0843	-0.0573	0.308	-1.12	0.507	-0.637	1.06	1.81	1.12
CCTATAAGTTGACCATAAGGGCAACCGAAGCTCG	1.36	0.588	0.467	0.379	0.387	0.93	0.632	0.292	0.0132	-0.0263
TAGCCGAGGTCATGGGCCAGTATACCACGCGAAC	7.63	5.96	0.925	4.99	0.79	6.28	7.45	7.21	3.43	5.67
CCAGACAGGAGAAAGGTAACTCAGTCTGGTACGC	-0.00582	-0.0922	-0.373	-0.0883	-0.51	0.347	0.817	1.46	0.169	0.958
TCTAGCAGGCCAGCGGGTCACTCAAGAGGTACGG	0.662	0.558	-0.567	0.777	-0.97	1.92	0.601	1.74	1.72	1.65
CTCGAACGGTCGGTTGAGGTGAGTATACGGATAA	0.102	-0.565	-0.727	-0.59	-0.761	-0.3	-0.199	-0.622	-0.623	-0.601
AGAATGAGGTTATTAAGAGCAGGGAATTGCGGTC	1.73	1.76	0.247	1.32	0.0744	2.77	1.58	1.87	0.503	1.45
ATATGTAGGTTACATCCGGGTCATTAAGGCTATG	2.39	4.11	1.5	3.09	0.566	4.35	6.02	5.08	2.66	4.28
TCTAGCAGGCCAGAGGGACACTCAAGAGGTACGG	-0.341	-0.607	-1.2	-0.951	-1.48	-0.201	0.823	1.13	1.39	1.15
TCATATAGGTAGATGCTAGGTGAAAGTCCGATCT	0.567	0.862	0.165	0.357	-0.423	0.819	0.568	1.87	3.53	2.7
GATACAGGGTCAGCTAGAGGCGAGAGTATGGAAA	4.63	2.33	-0.47	2.27	-0.792	4.46	3.77	3.24	1.08	1.87
CCTATTAGTTGACCATAAGGTCAACCGAAGCTCG	4.88	4	3.35	3.83	1.73	4.06	1.48	3.02	1.42	2.61
CCATACGGGTCACTGACAGGTTATAGCATTTGGA	4.49	4.04	0.394	3.31	0.0673	4.83	3.92	3.76	1.43	2.41
TCATATAGGTAAATGCTAGGTGATAGTCCGATCT	0.869	0.734	-0.164	0.564	-0.125	1.2	1.13	2.24	3.56	2.87
TTTGCTAGGTCAACGATGGTCAGCTAATCTGCTA	3.71	4.07	1.84	2.07	-0.0738	3.59	3.4	3.77	1.38	2.86
